Assay outcomes: PubChem BioAssay, National Center for Advancing Translational Sciences (NCATS)
Only some compounds are listed: those with a hit (about 11% of all), similar ones and a draw of the others.
HPGD block – inhibitors of human 15-hydroxyprostaglandin dehydrogenase (HPGD) | Potency, µM, for inactives: top-dose activity change, negative = inhibition, hits mostly inhibitors | purified HPGD, NADH fluorescence kinetic, PGE2 substrate | 150,000 compounds, 4.3% hits | P15428; active = well fitted inhibition curve with a large enough effect, not every such curve was filed as active; inconclusive = small, poorly fitted or top-dose-only effect, or another doubt; inactive = no such curve, though single readings can be large or run the other way; note: potency is the fitted concentration of half-maximal effect; % is set by controls: 0 for no effect and ±100 for the full control effect
Target sequence (P15428 whole entry, looked up): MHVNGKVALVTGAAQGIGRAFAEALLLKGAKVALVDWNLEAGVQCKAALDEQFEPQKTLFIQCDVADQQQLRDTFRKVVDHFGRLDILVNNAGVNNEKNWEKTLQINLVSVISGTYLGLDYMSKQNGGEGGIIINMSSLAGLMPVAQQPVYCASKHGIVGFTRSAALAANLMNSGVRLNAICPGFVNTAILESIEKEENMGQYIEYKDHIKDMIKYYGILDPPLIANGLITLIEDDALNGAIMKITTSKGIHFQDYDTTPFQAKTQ
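NADH formation kinetics: reaction with 30 uM PGE2 and 1 mM NAD+ (final), 20 nM enzyme, Tris-HCl pH 8 with Tween 20, after 15 min compound preincubation at room temperature. Fluorescence change, last versus first of five reads.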
HTT ATP protect – Huntington cell model cytoprotection by ATP luminescence; PC12 HTT-Q103 induced, cytoprotection, ATP luminescence, 40 h; Potency, µM (doses to about 56.4 µM), for the others: cytoprotection (ATP increase), hits mostly activators; 230,000 compounds, 0.14% hits; note: potency is the fitted concentration of half-maximal effect; % of control where 0% means no effect; nearly all actives have a fitted effect of over 45% in size
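Cells were plated at 1500 per well in phenol red-free DMEM with 5% equine and 5% calf serum. Tebufenozide (100 nM final) and compounds were added, then ATPlite reagent, and luminescence was read.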
ALDH1A1 block – ALDH1A1 (human) enzyme inhibition | P00352 | Purified ALDH1A1, NADH fluorescence, propionaldehyde substrate | Potency, µM (top dose mostly 75.3 µM), for inactives: at the highest dose activity, negative = inhibition, most hits filed as inhibitors | 220,000 compounds, 7.3% hits | AID 1030; active = well fitted inhibition curve with a large enough effect, not every such curve was filed as active; inconclusive = small, poorly fitted or top-dose-only effect, or another doubt; inactive = no such curve, though single readings can be large or run the other way;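 note: potency is the fitted concentration of half-maximal effect; plate controls were no enzyme wells and a reference inhibitor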
HTT aggregate – inhibitors of mutant huntingtin aggregate formation in PC12 cells. PC12 HttQ103-GFP aggregates, Acumen cytometry, 40 h. Potency, µM (series often up to 46.1 µM), inactives show at the top dose activity change, negative = inhibition, most hits filed as inhibitors. 220,000 compounds, 1.1% hits; note: potency is the fitted concentration of half-maximal effect; % is set by controls: 0 for no effect and ±100 for the full control effect; nearly all actives have a fitted effect of over 60% in size
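Inducible Q103 Huntingtin exon 1–GFP PC12 line, 1500 cells/well in phenol red free DMEM with 5% equine and 5% calf serum. Tebufenozide 100 nM induced expression; compounds titrated; aggregates quantified by cytometry.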
PNC inhibitor – blocks assembly of the perinucleolar compartment | PC3M PTB-GFP, PNC prevalence imaging, 16 h; hits give low values | 140,000 compounds, 3.1% hits | activity change (PNC), negative = inhibition, % at 10 µM;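 active = readout at or below -70, meaning at least 70% loss of cells showing the perinucleolar compartment, a nuclear body marking cancer cells; inconclusive = readout between -30 and a set limit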;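 note: plate controls were DMSO wells for no effect and camptothecin positive control wells for full effect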
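Compounds are pinned in duplicate onto adhered PC3M cells stably expressing GFP-tagged PTB and incubated 16 h at 37 C. Cells are then fixed, nuclei stained with Hoechst, and PNC-positive cells counted.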
GoLoco inh red – blocks human Gai1 binding to RGS12 GoLoco peptide, red readout | P63096 | Gai1:RGS12 GoLoco peptide FP, rhodamine, 10 min | Potency, µM (series often up to 61.6 µM), for inactives: at the top dose activity, negative = inhibition, hits mostly inhibitors | 230,000 compounds, 0.44% hits; active = well fitted inhibition curve with a large enough effect, not every such curve was filed as active; inactive = no such curve, though single readings can be large or run the other way; note: potency is the fitted concentration of half-maximal effect; % is set by controls: 0 for no effect and ±100 for the full control effect; nearly all actives have a fitted effect of over 30% in size
Target sequence (P63096 whole entry, looked up): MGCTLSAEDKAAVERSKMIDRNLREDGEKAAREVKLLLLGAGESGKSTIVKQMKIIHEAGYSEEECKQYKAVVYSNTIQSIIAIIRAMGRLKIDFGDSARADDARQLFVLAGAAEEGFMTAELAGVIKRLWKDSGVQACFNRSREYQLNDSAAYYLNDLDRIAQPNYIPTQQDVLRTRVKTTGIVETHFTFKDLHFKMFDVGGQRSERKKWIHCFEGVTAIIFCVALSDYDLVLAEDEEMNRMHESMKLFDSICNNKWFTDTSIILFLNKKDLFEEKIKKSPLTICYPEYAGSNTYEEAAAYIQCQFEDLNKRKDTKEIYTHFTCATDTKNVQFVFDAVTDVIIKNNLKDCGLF
Active calls of the source: *; ? = inconclusive; · = no result given; [ ] = another dose, or the depositor's remark. Unless noted, calls come from the whole dose curve; as a rule, active = well fitted curve in the direction sought with a large enough effect; inconclusive = small, poorly fitted or top-dose-only effect, or another doubt; inactive = no such curve, though single readings can be large; an effect the other way counts as inactive or inconclusive.

SMILES	HPGD block	HTT ATP protect	ALDH1A1 block	HTT aggregate	PNC inhibitor	GoLoco inh red
O=C(OCC1OC(OC(=O)c2cc(O)c(O)c(OC(=O)c3cc(O)c(O)c(O)c3)c2)[C@@H](OC(=O)c2cc(O)c(O)c(OC(=O)c3cc(O)c(O)c(O)c3)c2)C(OC(=O)c2cc(O)c(O)c(OC(=O)c3cc(O)c(O)c(O)c3)c2)C1OC(=O)c1cc(O)c(O)c(OC(=O)c2cc(O)c(O)c(O)c2)c1)c1cc(O)c(O)c(OC(=O)c2cc(O)c(O)c(O)c2)c1 (some centres not stated)	3.2µM*	-69%	?	11%	·	-14%
O=C(C1CCCCC1)N1CCC(c2nc3c(nnn3Cc3ccccc3Cl)c(=O)[nH]2)CC1	·	11%[10 µM]	·	·	·	·
O=C(Nc1ccon1)c1ccc(Cl)s1	18µM*	-11%[10 µM]	9%	-22%	?	2%
CC(C)CO/N=C1/C[C@@H](O)[C@@H](O)[C@@H]2[C@@H]3C(=O)N(Cc4ccc5c(c4)OCO5)C(=O)[C@H]3CC[C@@H]12	·	5%[10 µM]	8%[13.5 µM]	·	·	·
CCCn1c(-c2ccc(F)cc2)nc2c(NCC(C)(C)CN(C)C)nc(C)nc21	?	-16%	?	·	·	-2%
COc1ccc(N=C2NC(=O)/C(=C\C=C\c3ccco3)S2)cc1	·	-7%	11µM*	27%[9.22 µM]	·	23%
CCOc1ccc(N(CC(=O)Nc2cccnc2)S(C)(=O)=O)cc1	·	·	0%	·	·	8%
CC(=O)n1cc([C@H]2C=C(C(=O)N3CCN(Cc4ccc5c(c4)OCO5)CC3)O[C@@H](OCCCCO)C2)c2ccccc21	·	2%[10 µM]	-6%	-15%[9.22 µM]	·	5%
COc1ccc(OC)c(CC(NC(C)=O)C(=O)NC2CCN(c3nnnn3-c3ccccc3)CC2)c1 (configuration not stated)	·	17%[10 µM]	·	8%[9.22 µM]	·	4%
CNc1sc(C(=O)c2cccs2)c(N)c1-c1nc2ccccc2s1	16µM*	5%[10 µM]	1.8µM*	-7%	26	46%
O=C(O)/C=C/C(=O)Nc1ccc(NC(=O)c2ccccc2)c(Cl)c1	·	-33%	2.2µM*	17%	·	-8%
COc1ccccc1CNC(=O)CSc1ccc(-c2ccccn2)nn1	·	-28%	-13%	-20%	·	9%
CCN(CC)S(=O)(=O)c1ccc(C)c(NC(=O)CN(C)C)c1	·	14%[10 µM]	8%	-22%	-84*	·
O=C(N/N=C/C(Br)=C/c1ccccc1)c1ccncc1	·	0%[10 µM]	·	28%[9.22 µM]	·	3%
Cc1cccc(CNc2ncncc2-c2ccc3c(c2)OCO3)c1	?	-13%	-15%	·	·	-12%
O=C(Nc1ccc2oc(=O)ccc2c1)c1cccnc1	?	7%[10 µM]	?	-12%	?	0%
CCn1c(CSc2nc3ccccc3s2)n[nH]c1=S	?	-15%	?	5%[9.22 µM]	35	6%
O=c1c2ccccc2nc2n1CC/C2=C\c1ccccc1[N+](=O)[O-]	-11%	6%	10%	8%	46	-7%
CC(C)(C)N1CSC(=S)N(Cc2ccccc2)C1	·	-12%	32µM*	-23%	·	14%
CCNC(=S)Nc1cc(OCC)c(NC(=O)c2ccco2)cc1OCC	-21%	-25%[1.9 µM]	?	5%	?	2%
Nc1nc2c(nc(Br)n2[C@@H]2O[C@H]3COP(=O)(O)O[C@@H]3[C@H]2O)c(=O)[nH]1	·	-9%[1.9 µM]	·	·	·	·
Cn1cccc1C(=O)N1CCC[C@@]2(CCN(Cc3ccc(C#N)cc3)C2)C1	-15%	17%	?	·	·	0%
CCCCc1cc2c(cn1)C(=O)C(C)(OC(C)=O)C(=O)C2 (configuration not stated)	-4%	-25%[10 µM]	1.3µM*	·	·	11%[14.2 µM]
CC(C)CNS(=O)(=O)c1ccc(NC(=O)Cn2nc(-c3ccc(F)cc3)ccc2=O)cc1	7.9µM*	17%[10 µM]	5%	21%	43	-1%
COc1ccc(S(=O)(=O)N2CCCCCC2)cc1N	·	8%	5%	13%	·	5%
SMILES	HPGD block	HTT ATP protect	ALDH1A1 block	HTT aggregate	PNC inhibitor	GoLoco inh red
CCn1nnc(NC(=O)c2cccnc2Cl)n1	-2%	2%	19%	22%[9.22 µM]	42	6%
NC(=O)CC[C@@H]1NC(=O)[C@H](CO)NC(=O)c2cc([N+](=O)[O-])cc(I)c2NCCCC[C@@H](C(N)=O)NC(=O)[C@H](Cc2ccc(O)cc2)NC1=O	-1%	·	-1%	1%	66	3%
CCOc1cc(CNc2nn[nH]n2)ccc1OCC(=O)NC(C)(C)C	·	-33%	2%	-11%	·	3%
CO[C@@H]1/C=C\O[C@]2(C)Oc3c(C)c(O)c4c(O)c(cc(O)c4c3C2=O)NC(=O)/C(C)=C\C=C/[C@H](C)[C@@H](O)[C@H](C)[C@H](O)C(C)[C@H](OC(C)=O)[C@@H]1C (some centres not stated)	-13%	·	-6%[13.5 µM]	·	·	-2%[14.2 µM]
O=C(CSc1nc2[nH]ncc2c(=O)n1-c1ccccc1Cl)N1CCCC1	·	12%	32µM*	3%	·	-5%
CC(C)[C@H](NC(=O)OC(C)(C)C)c1nnc(S(=O)(=O)Cc2c(F)cccc2Cl)o1	5µM*	-115%	0%	10µM*	21	-23%
NC(=O)c1ccc(-n2c(CCC(=O)O)ccc2-c2cccs2)cc1	·	-15%	3.2µM*	8%	·	-16%
CC(C)(C)C(=O)Nc1sc2c(c1C#N)CCC2	·	-8%	3%	-3%	·	11%
CC(=O)/C(C#N)=C1\NC(=O)C(Cc2ccc(F)cc2)S1 (configuration not stated)	·	-24%[10 µM]	·	14%[9.22 µM]	·	-4%
CC(=O)N1CCC2(CC1)CCN(C(=O)Nc1cccc(F)c1)CC2	-9%	18%	13µM*	·	·	0%
Cc1ccccc1C(=O)N1CCC(C(=O)Nc2ccc3c(c2)OCCO3)CC1	-16%	11%	28µM*	5%[9.22 µM]	2	7%
CCOC(=O)C1CCN(C(=O)COc2ccc(N(C)S(=O)(=O)c3ccc(C)cc3)cc2)CC1	·	-14%	18µM*	-5%	·	4%
CC(C)CC(=O)N1CCN(S(=O)(=O)c2ccc(F)cc2)CC1	-13%	-13%[10 µM]	?	-19%	-119*	0%
O=C1OC(NC(=O)c2ccccc2)C(n2cc(CO)nn2)=C1Cl (configuration not stated)	22µM*	-1%	13µM*	20%	20	-17%
COc1ccccc1N1CSC2=C(C#N)C(c3ccc(SC)cc3)CC(=O)N2C1 (configuration not stated)	8.9µM*	-34%	8.9µM*	12%	-17	-32%
